In the supplement of paper PMC10981050:
Where a name gives a salt, the structure may show the parent alone.

test system: MARIMO; assay: cell viability relative to vehicle control; higher = less cytotoxic; details: 10 µM; SRSF2 genotype: SRSF2 wt/wt
In short: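 CRISPR-edited mutant clones and isogenic wild-type clones from four leukaemia lines were screened against Selleck bioactive, kinase and epigenetic probe libraries, with identity-inconsistent compounds excluded. Each compound was acoustically dispensed at a single 10 µM dose into 384-well plates holding 2000 cells in 50 µL medium per well. After 48 h the supernatant was removed and CellTiter-Glo luminescence was read. Viability was expressed as percent of the on-plate vehicle control and analysed in Genedata Screener.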

Structure (SMILES)	cell viability
COc1ccc2cc3[n+](cc2c1OC)CCc1cc2c(cc1-3)OCO2 [Berberine Sulfate]	59.5%
CO/N=C(\C(=O)N[C@@H]1C(=O)N2C(C(=O)[O-])=C(C[n+]3ccn4ncccc43)CS[C@H]12)c1nsc(N)n1 [Cefozopran hydrochloride]	114%
O=C1NC(=O)/C(=C/c2cccc(C(F)(F)F)c2)S1	94.9%
CC(C)NCC(O)c1ccc(O)c(O)c1 (stereo not given) [Isoprenaline hydrochloride]	100%
CC(C)C(C)C(O)C(O)C(C)C1CCC2C3COC(=O)C4CC(O)C(O)CC4(C)C3CCC12C (stereo not given) [Brassinolide]	115%
O=c1c(-c2ccc(O)cc2)coc2cc(O[C@@H]3O[C@H](CO)[C@@H](O)[C@H](O)[C@H]3O)cc(O)c12 [Genistin (Genistoside)]	98%
C[C@H]1[C@@H](O)O[C@@H]2O[C@@]3(C)CC[C@H]4[C@H](C)CC[C@@H]1[C@@]24OO3 [Dihydroartemisinin (DHA)]	29.9%
Nc1ncnc2c1ncn2C(C=O)OC(C=O)CO (stereo not given) [Adenosine Dialdehyde (ADOX)]	59.4%
COc1nc2ccc(Br)cc2cc1[C@@H](c1ccccc1)[C@@](O)(CCN(C)C)c1cccc2ccccc12 [Bedaquiline]	69.3%
CO[C@@H]1[C@@H](OC)[C@H](C)[C@@](O)(CC(=O)O)O[C@H]1[C@H](C)[C@H]1O[C@@]2(CC[C@@](C)([C@H]3CC[C@@](C)([C@@H]4O[C@@H]([C@H]5O[C@](C)(O)[C@H](C)C[C@@H]5C)C[C@@H]4O[C@@H]4C[C@H](OC)[C@@H](OC)[C@H](C)O4)O3)O2)C[C@H](O)[C@H]1C [Maduramycin Ammonium]	17.7%
CCn1c(=O)c(-c2ccc(-c3cncs3)cc2Cl)cc2cnc(Nc3ccc(N4CCN(C)CC4)cc3)nc21	75.9%
O=P(O)(O)Oc1cccc2ccccc12 [1-Naphthyl phosphate potassium salt]	107%
O=c1c(O)c(-c2ccc(O)cc2)oc2cc(O)cc(O)c12 [Kaempferol]	117%
CCC(=O)O[C@]1(C(=O)SCF)[C@H](C)C[C@H]2[C@@H]3C[C@H](F)C4=CC(=O)C=C[C@]4(C)[C@@]3(F)[C@@H](O)C[C@@]21C [Fluticasone propionate (Flonase, Veramyst)]	99%
Nc1nc(NC2CC2)cc(-c2cccc(Cl)c2Cl)n1	38%
CC(C)CCCC(C)C1CCC2C3=CC=C4CC(O)CCC4(C)C3CCC21C (stereo not given) [7-Dehydrocholesterol]	87%
O=C1C(c2[nH]c3ccccc3c2O)=Nc2ccccc21 [Indigo]	108%
CN(CCNc1ccnc2cc(Cl)ccc12)CCNc1ccnc2cc(Cl)ccc12	11.8%
COc1ccc2cc(CCC(C)=O)ccc2c1 [Nabumetone]	95.3%
COc1cc(C=O)ccc1O [Vanillin]	105%

Structure (SMILES)	cell viability
CCC(=O)OCC(=O)[C@@]1(OC(=O)CC)[C@@H](C)C[C@H]2[C@@H]3CCC4=CC(=O)C=C[C@]4(C)[C@@]3(F)[C@@H](O)C[C@@]21C [Betamethasone Dipropionate (Diprolene)]	109%
Cn1nc(C(C)(C)C)cc1C(=O)N[C@@H](Cc1cccc(Cl)c1)C(=O)NCC#N [Cathepsin Inhibitor 1]	100%
CCOC(=O)C1=C(C)NC(C)=C(C(=O)OC)C1c1cccc(Cl)c1Cl (stereo not given) [Felodipine (Plendil)]	88.8%
CC(C)=CCCC(C)(OC1OC(COC2OCC(O)C(O)C2O)C(O)C(O)C1O)C1CCC2(C)C1C(O)CC1C3(C)CCC(OC4OC(CO)C(O)C(O)C4O)C(C)(C)C3CCC12C (stereo not given) [Gynostemma Extract]	111%
CCNC(=O)[C@@H]1CCCN1C(=O)[C@H](CCCN=C(N)N)NC(=O)[C@H](CC(C)C)NC(=O)[C@@H](CC(C)C)NC(=O)[C@H](Cc1ccc(O)cc1)NC(=O)[C@H](CO)NC(=O)[C@H](Cc1c[nH]c2ccccc12)NC(=O)[C@H](Cc1cnc[nH]1)NC(=O)[C@@H]1CCC(=O)N1 [S3718 Leuprolide Acetate.cdx]	112%
Nc1ncnc2c1ncn2C1OC(COP(=O)(O)OP(=O)(O)O)C(O)C1O (stereo not given)	90.7%
O=CO [Formate]	104%
COc1cc2c(=O)c(-c3ccc(O)cc3)coc2cc1O[C@@H]1O[C@H](CO)[C@@H](O)[C@H](O)[C@H]1O [Glycitin]	103%
Nc1nc(-c2nn(Cc3ccccc3F)c3ncccc23)ncc1C1CC1	101%
O=C(O)c1cc2cccc([N+](=O)[O-])c2[nH]1	107%
C=C1CC[C@H]2O[C@]2(C)CC[C@@H]2[C@@H]1CC2(C)C [Caryophyllene oxide]	105%
CC(C)c1ccc(C=O)cc1 [4-Isopropylbenzaldehyde]	99.9%
COC(=O)/C=C/C(=O)OC [Dimethyl Fumarate]	95.6%
CCc1ccc(-c2nc(CSCC(=O)NCCc3ccccc3)c(C)o2)cc1	99.9%
CCCSc1nc(N[C@@H]2C[C@H]2c2ccc(F)c(F)c2)c2nnn([C@@H]3C[C@H](OCCO)[C@@H](O)[C@H]3O)c2n1 [Ticagrelor]	86.5%
O=C(O)C(=O)O [Oxalic acid]	94.5%
CN1C(C(=O)Nc2ccccn2)=C(O)c2sccc2S1(=O)=O [Tenoxicam(Mobiflex)]	112%
O=C(CCNC(=O)c1ccc(OC(F)(F)F)cc1)N[C@@H]1CCCc2ccccc21	105%
NC1(C(=O)N[C@@H](CCO)c2ccc(Cl)cc2)CCN(c2ncnc3[nH]ccc23)CC1	67.1%
COc1ccc(Oc2cc(C)c(-c3csc(NC(=O)c4ccncc4)n3)c(C)c2)cc1	37.6%
